Out of some 290,000 compounds screened, about 27,000 (9.3%) were called active. This is one part of a sample in which actives are shown more often than they occur. Unmarked numbers belong to inactive results. Rule as the data show it: active = inhibition mostly above about 28% (no sharp cut-off); inactive = mostly below about 43%.
Assay: A qHTS for Small Molecule Inhibitors of Shiga Toxin; as to inhibition: 0% is about no effect
Settings: Vero cells, Shiga toxin protein synthesis inhibition reporter; at 38.7 µM, active compounds read high

| SMILES | inhibition |
| --- | --- |
| CCOc1cc(C(=O)O)ccc1OCCOc1ccccc1 | 2.96% |
| CCCCNC(=O)c1cn(CC)c2cc(N3CCN(C(=O)c4ccco4)CC3)c(F)cc2c1=O | -7.36% |
| Cc1ccccc1N1CC(C(=O)Nc2nnc(SCCC3OCCO3)s2)CC1=O (stereo not drawn) | -4.6% |
| COc1ccc(S(=O)(=O)N(CC(=O)NCc2ccco2)c2ccc(F)cc2)cc1 | 35.2% |
| Cc1c(NC(=O)CSCc2ccccc2)cccc1C(=O)O | 31.3% |
| CCCc1cc(=O)oc2c(C)c(OCC(=O)NCc3ccccn3)ccc12 | -5.37% |
| C=C1CCN(C(CC(C)C)C(=O)N2CCOCC2)S(=O)(=O)c2ccccc21 (stereo not drawn) | -4.26% |
| O=C(CSc1nnc(-c2ccncc2)o1)NCc1ccc(Cl)cc1 | -9.29% |
| O=C(O)c1ccccc1C(=O)Nc1ccccc1[N+](=O)[O-] | 0.458% |
| CN1C(=O)C(CC(=O)Nc2ccccc2)S/C1=N/c1nccs1 (stereo not drawn) | -5.12% |
| CC(C)C(=O)Nc1nnc(SCC(=O)N2C(C)CCCC2C)s1 (stereo not drawn) | -4.35% |
| O=C(C1CC(=O)N(C2CCCCC2)C1)N1CCN(c2ccccc2)CC1 (stereo not drawn) | 27.8% |
| CCN(CC)c1ccc(C(=O)N/N=C(\C)c2cccc(OC)c2)cc1 | 22.3% |
| CCn1c(SCC(=O)N/N=C/c2ccncc2)nc2ccccc21 | -2.17% |
| COC(=O)c1sc(NC(=S)NC(=O)c2ccc(C)cc2)nc1C | 38.9% |
| CCn1c2ccccc2c2cc(NC(=O)COC(=O)c3ccccc3Br)ccc21 | -4.15% |
| O=c1nc(N/N=C/c2ccco2)cn[nH]1 | 84% (active) |
| CCSc1nnc(-c2cc3c(s2)-c2ccccc2CC3)o1 | 73.3% (active) |
| COc1ccc(CNS(=O)(=O)c2cc(-c3cc(C)no3)ccc2C(C)C)cc1 | -15.5% |
| O=C(Nc1cccc(S(=O)(=O)N2CCCCC2)c1)c1ccc2c(c1)OCO2 | 21.9% |
| CC(C)Oc1ccc(C(CC(=O)N2CCOCC2)C(C)C)cc1 (stereo not drawn) | 5.33% |
| CC(C)(C)n1ncc2c(=O)n(Cc3ccc(Cl)cc3)cnc21 | 33.8% |
| COC(=O)c1cn(CC(=O)NCc2cccs2)c2ccccc12 | 64.8% (active) |
| COc1ccc(Cl)cc1C(=O)Nc1ccc(N(C)C(C)=O)cc1 | 22.6% |

| SMILES | inhibition |
| --- | --- |
| O=C(NCCS(=O)(=O)c1ccc(Br)cc1)c1ccccc1Cl | -1.37% |
| CN(C)/C=C/C(=O)c1ccccc1F | 30.4% |
| Cc1cccc(N2CCN(Cc3nc(C4CC4)no3)CC2)n1 | 18.6% |
| CN(C(=O)COc1ncnc2c1cnn2-c1ccccc1)C1CCCCC1 | 20.6% |
| COc1cc(C(=O)NCC2(c3ccccc3)CCCC2)ccc1OC(C)C | 4.68% |
| O=C(CSc1ncccn1)N1CCCC1 | 15.5% |
| Cc1cc(-c2csc(N)n2)c(C)n1-c1ccccc1 | 34.4% |
| Cc1cc(C)c(C#N)c(SCc2ccc3c(c2)OCO3)n1 | 26.6% |
| COc1cccc(CNS(=O)(=O)c2ccc3c(c2)CC(C)N3C(=O)C2CCC2)c1 (stereo not drawn) | -3.12% |
| CC(=O)c1ccc(N2CCN(C(=O)CCc3ccccc3)CC2)cc1 | 14.3% |
| OCCC1CN(Cc2cnc(-c3ccccc3)s2)CCN1CCc1ccccc1 (stereo not drawn) | -10.1% |
| COc1ccc(-c2nc3c(c(SCC(=O)Nc4ccc(C(=O)O)cc4)n2)Cc2ccccc2O3)cc1 | 18.2% |
| S=C(NCCC1=CCCCC1)Nc1ccccc1 | 72.2% (active) |
| O=C1/C(=C/c2cccs2)CCC1C1CCCC1 (stereo not drawn) | 136% (active) |
| O=C(NCc1ccco1)C(c1ccncc1)N(C(=O)Cn1nnc2ccccc21)c1ccccc1 (stereo not drawn) | -3.36% |
| CCNC(=O)CCc1nc(-c2ccc(C)cc2)no1 | 34.3% |
| O=C(NCc1ccccc1)C(c1ccco1)N(C(=O)c1csnn1)c1ccccc1F (stereo not drawn) | -4.22% |
| CCCc1cc(=O)n2[nH]c(C)c(-c3ccc(Cl)cc3)c2n1 | -5.47% |
| O=C(CSc1ccc(-c2ccccn2)nn1)Nc1ccccc1 | 47% (active) |
| COCCCNC(=O)COc1cc(C)c(Cl)c(C)c1 | -11.4% |
| CC(C(=O)NC1CCCCC1)N1C(=O)c2cccc3cccc1c23 (stereo not drawn) | -6.55% |
| CCCC(=O)Nc1c(O)c2ccccc2[nH]c1=O | 25.5% |
| Oc1ccccc1-c1cc(-c2ccc(Cl)cc2)n[nH]1 | 151% (active) |
| CCOC(=O)c1c(NC(=S)NC)sc2c1CCCC2 | -5.4% |

| SMILES | inhibition |
| --- | --- |
| CCOc1ccc(C(C)=O)cc1COC(=O)c1cnc(Cl)c(Cl)c1 | 14.4% |
| O=C(c1cccc(N2CCCC2=O)c1)N1CCOCC1 | 20.2% |
| Cc1cccc(OCCC(=O)Nc2ccccc2C(N)=O)c1 | 5.43% |
| c1ccc2[nH]c(-c3nc4ccccc4[nH]3)nc2c1 | 107% (active) |
| COc1ccc(C(=O)NCC(=O)N/N=C/c2cccnc2)cc1 | -9.22% |
| C/C(=N\Nc1ncc(Cl)cc1Cl)c1cccs1 | 101% (active) |
| O=C1Nc2ccccc2/C1=C/c1ccnc2ccccc12 | 19.4% |
| O=C(Nc1cccc(F)c1)NC1CCCCCCC1 | 159% (active) |
| COc1cccc(-c2nc(CS(=O)(=O)CC(=O)NCCc3ccc(OC)c(OC)c3)c(C)o2)c1 | -8.6% |
| CCOC(=O)Cc1csc(NC(=O)Nc2ccccc2)n1 | 46.4% |
| C/C(=N\N(C)C)c1ccc(OCCOc2ccc([N+](=O)[O-])cc2)cc1 | 6.72% |
| C=CCNC(=S)N/N=C/c1ccc(C)s1 | 39.3% (active) |
| C=CCOC(=O)C1=C(C)NC(C)=C(C(=O)OCC=C)C1c1cccs1 | 86.3% (active) |
| O=C(Nc1ccccc1C(=O)NCC1CCCO1)c1ccccc1F (stereo not drawn) | 17.2% |
| COc1ccc(S(=O)(=O)N2CCC(C(=O)NCc3ccco3)CC2)cc1C | -3.78% |
| CCOC(=O)c1c(C)[nH]c(C(=O)NCCN2CCOCC2)c1C | 2.41% |
| COc1cccc(OCC(O)CNC(=O)c2oc3c(C)c(C)ccc3c2C)c1 (stereo not drawn) | -9.45% |
| COc1ccccc1NC(=O)CCN1CCN(c2ccc(Cl)cc2)CC1 | -2.18% |
| O=C(O)CC(c1ccccc1F)N1Cc2ccccc2C1=O (stereo not drawn) | -12% |
| Cc1ccc(N(CC(=O)NCC2CCCO2)C(=O)CNS(=O)(=O)c2ccc(Cl)cc2)cc1 (stereo not drawn) | -7.51% |
| CCN1/C(=C/C(=S)Nc2ccccc2)Sc2ccccc21 | 62.5% (active) |
| NS(=O)(=O)c1ccc(NC(=S)N2CCCC2)cc1 | -27.4% |
| O=C(c1cccs1)N(Cc1cc2ccccc2[nH]c1=O)CC1CCCO1 (stereo not drawn) | -16% |
| O=C(CN1C(=O)c2ccccc2S1(=O)=O)NC1CCCCC1 | -0.163% |

| SMILES | inhibition |
| --- | --- |
| CC(=O)NC(=S)Nc1ccc(NC(=O)c2cccnc2)cc1 | 24.9% |
| COc1ccc(CCN2C(=O)C(C)=C(C)C2=O)cc1OC | 17.7% |
| Cc1ccc(CC(=O)Nc2cccc(C#N)c2)cc1 | 25.6% |
| CN(C(=O)COC(=O)CNC(=O)C12CC3CC(CC(C3)C1)C2)c1ccccc1 | 11.2% |
| O=C(CN1CCN(CC(=O)Nc2ccc3c(c2)OCO3)CC1)Nc1ccc(F)cc1 | -14.4% |
| Cc1ccc(C(=O)/C=C/c2c(C)nn(-c3ccccc3)c2Cl)cc1 | 45.2% (active) |
| CC1=C(C(=O)OC2CCCCC2)C(c2ccccc2F)NC(=O)N1 (stereo not drawn) | 4.41% |
| O=[N+]([O-])c1ccccc1N/N=C1\CCc2ccccc21 | 50.9% (active) |
| CCOC(=O)N1CCC(N2Cc3cccc(C(=O)Nc4ccc(S(=O)(=O)N(CC)CC)cc4)c3C2=O)CC1 | -14% |
| COc1ccc(C(=O)OCC(=O)NCCCc2ccccc2)cc1OC | -3.51% |
| O=C(CSc1nc2ccccc2o1)N1CCN(c2ccccc2)CC1 | -6.06% |
| CN(C)C(=O)Oc1ccc2c(c1)O/C(=C\c1ccccc1)C2=O | 62% (active) |
| CCC1=Nc2cc(C(=O)NCCN3CCCC3)ccc2Sc2ccc(C)cc21 | -6.55% |
| Cc1cccc(N=C2NC(=O)/C(=C/c3cn(C)c4ccccc34)S2)c1 | -7.28% |
| CC(C)c1ccc(S(=O)(=O)N2CCC3(CC2)OCCO3)cc1 | -8.25% |
| FC(F)(F)c1nnc2c3ccccc3c(Cl)nn12 | 5.58% |
| c1csc(-c2nnc(COc3ncnc4sccc34)o2)c1 | 13.6% |
| COc1ccc2c(c1)cc1n2CCN=C1NN | 170% (active) |
| Brc1ccc(C2=NCCC(c3ccccc3)O2)cc1 (stereo not drawn) | inactive |
| CCC(C)(C)c1ccc(Oc2ccc(NC(=O)COC(=O)C3=COCCO3)cc2)cc1 | 23.6% |
| CC(C)(C)SCCNC(=O)c1cccc([N+](=O)[O-])c1 | -40.1% (active) |

Reference: PubChem BioAssay AID2315 (National Center for Advancing Translational Sciences (NCATS), 2010)
